# Screening data deposited in PubChem by several laboratories.
# The entries come from a sample that favours hits as a whole.
# EphB4 antag: EphB4-ephrin-B2 interaction antagonists, primary screen, biochemical, TNYL-RAW peptide probe, fluorescence polarization. inhibition, % at 7 µM. Ephrin type-B receptor 4 (Homo sapiens), P54760. EphB4 LBD / TNYL-RAW-Alexa532 peptide. 97,000 tested, 0.15% active;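 active = inhibition above the screen-wide mean inhibition plus 3 SD, cut at about 15% in these data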
# Target sequence (P54760 whole entry, looked up, the tested form may be a part): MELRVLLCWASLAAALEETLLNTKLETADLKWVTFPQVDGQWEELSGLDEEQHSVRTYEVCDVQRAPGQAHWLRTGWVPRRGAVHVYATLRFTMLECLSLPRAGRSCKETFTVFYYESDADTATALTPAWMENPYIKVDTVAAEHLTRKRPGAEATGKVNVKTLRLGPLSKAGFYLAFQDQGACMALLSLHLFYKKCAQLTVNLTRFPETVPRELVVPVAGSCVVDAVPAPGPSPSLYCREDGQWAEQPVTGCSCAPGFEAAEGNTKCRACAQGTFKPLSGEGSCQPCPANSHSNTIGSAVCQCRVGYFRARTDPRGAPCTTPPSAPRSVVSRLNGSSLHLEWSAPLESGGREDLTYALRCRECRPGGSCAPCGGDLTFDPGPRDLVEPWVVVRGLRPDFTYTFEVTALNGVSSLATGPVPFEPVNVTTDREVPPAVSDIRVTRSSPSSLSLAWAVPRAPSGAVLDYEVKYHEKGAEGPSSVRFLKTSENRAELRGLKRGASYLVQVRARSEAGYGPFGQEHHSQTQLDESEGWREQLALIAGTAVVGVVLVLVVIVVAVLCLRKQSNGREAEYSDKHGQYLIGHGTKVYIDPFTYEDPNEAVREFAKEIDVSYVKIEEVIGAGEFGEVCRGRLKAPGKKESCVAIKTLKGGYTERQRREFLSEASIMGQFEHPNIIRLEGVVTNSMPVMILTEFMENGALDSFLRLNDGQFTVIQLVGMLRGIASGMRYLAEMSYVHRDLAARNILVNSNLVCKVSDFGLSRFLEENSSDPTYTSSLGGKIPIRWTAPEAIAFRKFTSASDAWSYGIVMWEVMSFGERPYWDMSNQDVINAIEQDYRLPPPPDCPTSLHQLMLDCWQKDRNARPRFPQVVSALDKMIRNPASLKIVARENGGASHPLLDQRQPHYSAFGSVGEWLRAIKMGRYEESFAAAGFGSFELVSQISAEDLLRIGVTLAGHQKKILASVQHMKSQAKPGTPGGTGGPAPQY
# D1 mod: D1 CRE-luciferase signal change, two-sided – cell-based, HEK293 D1, dopamine EC30, D1 allosteric modulator project, primary screen | D(1A) dopamine receptor (Homo sapiens), P21728 | dopamine EC30 potentiation; actives deviate in either direction | B-score at 10 µM | 58,000 tested, 5.9% active | AID 641, 2007;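 active = luminescence count or its row- and column-corrected plate score outside the 99.7% band of the plate's sample wells, on either side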
# hDAT+cocaine: changed hDAT dopamine uptake under cocaine IC80, either direction, primary screen, cocaine antagonist project, cell-based, LLC-PK1 hDAT, [14C]-dopamine uptake, MLSMR; B-score at 10 µM; Sodium-dependent dopamine transporter (Homo sapiens), Q01959; 110,000 tested, 1.3% active; LLC-PK1 hDAT cells, [14C]-dopamine uptake with cocaine IC80; actives deviate in either direction;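 active = Z score or B-score, a plate-position-corrected score, falls beyond the plate's 99.7% confidence bounds, in either direction; inactive = both scores lie inside the 99.7% bounds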
# Numbers stand for hits; – = inactive; · = no result given.
SMILES,EphB4 antag,D1 mod,hDAT+cocaine
CN(CC(CC(=O)Nc1nncs1)c1ccccc1)S(=O)(=O)c1ccc(Br)cc1 (centres undefined),–,·,–
COc1ccc(Nc2nc(N)nc(CN3CCC(Cc4ccccc4)CC3)n2)cc1,·,-3,–
Cc1c(C(=O)c2ccc(Cl)cc2Cl)cnc2cc3c(cc12)OCO3,–,·,-8.5
COc1ccc(C(=O)NCCSc2ccccn2)cc1,·,-5.33,–
Cc1cc(C(=O)Nc2cccc(C(=O)O)c2)c(C)o1,–,·,–
O=C(Nc1ccc2c(c1)CCC2)c1ccc(Br)o1,–,·,2.2
CCOC(=O)c1c(C)nn(Cc2cccc(Cl)c2)c1N,–,–,–
O=C1N[C@@H](Cc2cn(S(=O)(=O)c3ccc([N+](=O)[O-])cc3)c3ccccc23)C(=O)N[C@H]1Cc1ccccc1,·,·,–
Cc1cnc(NC(=O)c2cc3c(C)nn(-c4ccccc4)c3s2)s1,–,·,–
Cc1cc(C(=O)NCCC2=CCCCC2)c(C)o1,–,-6.6,–
COc1ccc(OCc2ccc(C(=O)NN)cc2)cc1,–,·,–
O=C(NC1CC1)c1cc2c(s1)-c1ccccc1OC2,–,-5.84,–
O=C1C2C3C=CC(C3)C2C(=O)N1/N=C/c1cc(Br)cc([N+](=O)[O-])c1O (centres undefined),–,·,-2.79
COc1ccc(C2=NOC(C)(c3nnc(Cc4ccccc4)o3)C2)cc1 (centres undefined),·,·,–
C=CCN1CCN(c2ccncc2S(=O)(=O)N2CCOCC2)CC1,–,·,–
COCCn1c(NCc2ccccc2)nc2c1c(=O)[nH]c(=O)n2C,–,–,–
COc1ccc(C2CC(C(F)(F)F)n3nc(C(=O)NCc4c(C)nn(C)c4C)c(Cl)c3N2)cc1 (centres undefined),·,-3.1,–
CC1CCc2c(sc3nc(SCC(=O)NCc4ccco4)nc(N)c23)C1 (centres undefined),–,–,–
Cc1cccc(C(=O)Nc2oc(-c3ccccc3)cc2C#N)c1,–,·,–
COc1ccccc1Nc1nc(N)nc(CN2CCN(c3ccccc3)CC2)n1,–,–,2.51
COCCn1c(NCc2ccc(C)cc2)nc2c1c(=O)[nH]c(=O)n2C,·,-3.3,–
Cc1nnc(NC(=O)c2ccc3c(c2)C(=O)N(CCC(C)C)C3=O)s1,–,·,–
CC(C)C[C@H](NC(=O)OC(C)(C)C)C(=O)N/N=C/C1=Cc2ccccc2OC1C (some centres undefined),–,·,–
COc1ccc(-c2ccc3oc(-c4ccc(OC)cc4)c(C#CC4(O)CCCCC4)c3c2)cc1,·,·,–
COc1ccc(N=c2oc3c(OC)cccc3cc2C(=O)NCc2ccco2)cc1OC,·,-3.9,–
SMILES,EphB4 antag,D1 mod,hDAT+cocaine
Cc1cc(C)nc(NC(=O)c2c(-c3c(Cl)cccc3Cl)noc2C)n1,–,–,-2.9
Cc1ccnc(Nc2nc(-c3c(C)nc4sccn34)cs2)c1,–,–,–
COc1ccc(-c2nc3cc(NC(=O)c4ccc5c(c4)OCO5)ccc3o2)cc1,–,–,-9
COCCNC(=O)c1cc(-c2ccc(Cl)c(Cl)c2)on1,·,–,–
CCCCCCSc1nc2c(c(=O)[nH]c(=O)n2C)n1C,–,–,–
COc1ccc(C#Cc2c(-c3ccsc3)oc3ccc(-c4cc(OC)c(OC)c(OC)c4)cc23)cc1,·,·,–
COc1cccc(NC(=O)CSc2nnc(-c3ccoc3C)n2-c2ccccc2)c1,–,·,–
Clc1ccc(-c2nc(-c3ccccn3)no2)cc1Cl,–,-5.5,–
COc1cc2c(cc1NC(=O)CN(C)Cc1nc3ccccc3c(=O)[nH]1)oc1ccccc12,·,-2.7,–
Cn1c(=N)c(S(=O)(=O)c2ccc(Cl)cc2)cc2c(=O)n3ccccc3nc21,–,4.8,·
O=C(c1ccc(S(=O)(=O)N2CCOCC2)cc1)N1CCN(c2ccccc2F)CC1,–,–,–
CCC1=C(OC(=O)N(CC)CC)N2C(=O)OC(=NCC(=O)OC)[C@]2(Cc2ccccc2)[C@H]2C1=CC[C@H]1C(=O)NC(=O)[C@H]12,·,·,–
O=C(c1cc(-c2ccc(Cl)c(Cl)c2)on1)N1CCCC1,·,–,–
CCOc1ccc(-c2nc(-c3cccnc3)no2)cc1,–,·,–
CC(=O)Nc1ccc(S(=O)(=O)N2CCCc3ccccc32)cc1,–,–,–
CCC(NC(=O)NCc1ccc2c(c1)OCO2)(C(F)(F)F)C(F)(F)F,–,–,-3.4
CCC(C)[C@H](N)c1nnc(SCc2cccc(F)c2)o1 (some centres undefined),–,–,–
COc1ccc(N(CC(=O)NCCSc2ccccn2)S(C)(=O)=O)cc1,–,·,–
CCCC(=O)Nc1ccc(-c2nc3cc(C)c(C)cc3o2)c(O)c1,–,–,–
Cc1ccc(C)c(Cn2c(CN(C)Cc3ccccc3)nc3c2c(=O)n(C)c(=O)n3C)c1,–,–,–
CCc1cccc(NC(=O)c2ccc(Br)o2)c1,–,–,4.9
O=C(CSc1nc2ccccc2o1)Nc1nc2ccccc2s1,–,–,–
Cc1c(N=Cc2ccco2)c(=O)n(-c2ccccc2)n1C,·,–,–
CN1CCc2c(sc3c2C(=O)NC(c2ccco2)N3)C1 (centres undefined),–,–,–
Cc1ccc(NC2c3ccccc3C(=O)N2CCN2CCOCC2)cc1 (centres undefined),–,·,–
SMILES,EphB4 antag,D1 mod,hDAT+cocaine
Cc1cc(C)c2c(=O)[nH]n(C3CCOC(C)(C)C3)c2n1 (centres undefined),–,–,–
CCOC(=O)N1C2=NC(C(=O)OC)=C(C(=O)OC)[C@@H]3N(C)c4ccc(OC)cc4[C@]23C[C@H]1C(=O)OC,·,·,1.61
CCCc1nnc(NC(=O)C(CC)OC(=O)c2cc(C)nc3ccccc23)s1 (centres undefined),–,·,–
COc1ccc(-c2cc(C(=O)O)c3c(C)nn(-c4ccccn4)c3n2)cc1,–,·,·
O=C(NCc1ccccc1)NC1CCCCC1,–,–,–
CC(C(=O)NC1CCCC1)N(C(=O)c1ccc(-c2ccccc2)[nH]1)c1ccccc1F (centres undefined),–,·,–
CCCC(=O)Nc1ccc(-c2nc3cc(C)ccc3o2)cc1,–,-5.1,–
Cc1cccc(Nc2nc(N)nc(CN3CCC(C)CC3)n2)c1C,–,–,–
Cc1ccc(S(=O)(=O)Nc2ccc3nc(-c4cccn4C)[nH]c3c2)cc1,–,–,-2.9
C[C@@H]1NC(=O)[C@H](CCC(=O)O)NC(=O)c2cc([N+](=O)[O-])cc(F)c2NCCC[C@@H](C(N)=O)NC1=O,·,·,–
COc1cc(S(=O)(=O)N2CCOCC2)ccc1NC(=O)COC(=O)CC12CC3CC(CC(C3)C1)C2,–,·,–
CC(C)CC1C(C#N)=C(N)Oc2n[nH]c(-c3ccccc3)c21 (centres undefined),–,·,–
COCCCNS(=O)(=O)c1ccc2c3c(cccc13)C(=O)S2,–,–,–
O=C1NC(c2cccs2)Nc2sc3c(c21)CCCC3 (centres undefined),–,–,2.8
O=[N+]([O-])c1ccc2c(c1)C(N1CCOCC1)/C(=C/COc1ccc(Cl)cc1Cl)O2 (centres undefined),–,·,–
